Test [1] in a line: qHTS assay to identify small molecule antagonists of the estrogen related receptor (ERR) signaling pathway (AID 1224819;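 also: luminescence from an ERR-driven luciferase reporter measured with One-Glo reagent; series mostly up to about 46 µM; nearly all actives have a fitted effect of over 50% in size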). The procedure, abridged:
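ERR reporter cells were plated at 2,000 cells/well and left 6 h at 37 C/5% CO2 before pin-tool transfer of compounds in DMSO. After 18 h at 37 C, One-Glo was added and luminescence was read 30 min later at room temperature.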
Background: Quantitative high-throughput screening tests each substance at several concentrations.

Test [2] is described as follows: qHTS assay to identify small molecule agonists of the estrogen related receptor (ERR) signaling pathway (AID 1224820). The procedure, abridged: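 ERR reporter cells (NTP line) plated 2,000/well, incubated 6 h at 37 C/5% CO2, then pinned with compounds in DMSO and held 18 h at 37 C. One-Glo added; luminescence read after 30 min at room temperature.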
Test [3] deals with estrogen-related receptor alpha (ERRalpha) with PGC-1alpha coactivator, human. Briefly: qHTS assay to identify small molecule antagonists of the estrogen related receptor signaling pathway with the pleiotropic PPARgamma coactivator (PGC) (AID 1224821; calls by dose curve;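 also: series mostly up to about 46 µM; lower luminescence signal means antagonism of PGC/ERR signalling; nearly all actives have a fitted effect of over 50% in size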). The procedure, abridged: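 Cells engineered for PGC/ERR signalling (line from NTP) were plated 6 h at 37 C/5% CO2, then exposed to DMSO-dissolved compound for 18 h at 37 C. Luciferase activity was read by One-Glo luminescence after 30 min at room temperature.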

The nature of test [4]: qHTS assay to identify small molecule agonists of the estrogen related receptor signaling pathway with the pleiotropic PPARgamma coactivator (PGC) (AID 1224823). The procedure, abridged:
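PGC/ERR reporter cells were seeded, rested 6 h at 37 C/5% CO2, then exposed to compounds in DMSO by pin transfer for 18 h at 37 C. Luciferase activity was read as luminescence after One-Glo reagent and 30 min at room temperature.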

Test [5] in a line: qHTS assay to identify small molecule antagonists of the retinoid acid receptor (RAR) signaling pathway - cell viability counter screen (AID 1159551). Also: nearly all actives have a fitted effect of over 35% in size. Also: potency is read from the fitted curve at half-maximal effect. The procedure, abridged: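 C3RL4 cells were seeded overnight at 37 C, then treated with compounds plus 1 uM (final) retinol for 6 h at 37 C. Viability was read as ATP by CellTiter-Glo luminescence after 30 min at room temperature.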

Test [6] can be described thus: qHTS assay to identify small molecule antagonists of the retinoic acid receptor (RAR) signaling pathway (AID 1159552; also: nearly all actives have a fitted effect of over 50% in size; also: potency is read from the fitted curve at half-maximal effect). The procedure, abridged:
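Cells of the C3RL4 line were seeded, incubated overnight, then dosed with compounds in DMSO followed immediately by retinol (1 uM final). Six hours later luciferase detection reagent went in; signal was measured after 30 min at RT.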

The nature of test [7]: qHTS assay to identify small molecule agonists of the retinoic acid receptor (RAR) signaling pathway (AID 1159553). Also: potency is read from the fitted curve at half-maximal effect. The procedure, abridged: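 C3RL4 cells carrying a RARE luciferase reporter were plated overnight at 37 C, then exposed to compounds in DMSO for 6 hr at 37 C and 5% CO2. Luminescence was read 30 min after luciferase reagent addition at room temperature.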
Test [8] concerns the target Luciferin 4-monooxygenase (Photinus pyralis) (UniProt P08659). Briefly: qHTS assay to identify small molecule inhibitors of firefly luciferase (AID 1224835). Also: nearly all actives have a fitted effect of over 25% in size. Also: potency is read from the fitted curve at half-maximal effect. As to activity change, negative = inhibition: series mostly up to about 120 µM. The procedure, abridged:
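Biochemical qHTS: compounds run as interplate titrations against purified firefly enzyme, with D-luciferin and ATP each at its KM concentration. Light output recorded by CCD imaging.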

Test [9] can be described thus: qHTS assay to identify small molecule agonists of the constitutive androstane receptor (CAR) signaling pathway - cell viability counter screen (AID 1224836). Also: nearly all actives have a fitted effect of over 45% in size. Also: potency is read from the fitted curve at half-maximal effect. As to viability change, negative = cytotoxic: series mostly up to about 92 µM. The procedure, abridged:
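HepG2-CYP2B6-hCAR, 2500 cells/well, 4 h pre-incubation; cpd 15 conc + PK11195 0.75 uM final; 23 h, 37 C/5% CO2; CellTiter-Fluor, fluorescence.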

The nature of test [10]: qHTS assay to identify small molecule antagonists of the constitutive androstane receptor (CAR) signaling pathway - cell viability counter screen (AID 1224837). Also: nearly all actives have a fitted effect of over 45% in size. Also: potency is read from the fitted curve at half-maximal effect. As to activity change, negative = cytotoxicity: series mostly up to about 92 µM. The procedure, abridged:
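HepG2 cells stably expressing hCAR and a CYP2B6-2.2kb reporter were plated and pre-incubated 4 hr at 37 C/5% CO2, then given compounds at 15 concentrations plus 50 nM CITCO (final). After 23 hr, viability was read by CellTiter-Fluor fluorescence.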

Test [11] addresses Nuclear receptor subfamily 1 group I member 3 (Homo sapiens) (UniProt Q14994). The experiment in a line: qHTS assay to identify small molecule antagonists of the constitutive androstane receptor (CAR) signaling pathway (AID 1224838). Also: nearly all actives have a fitted effect of over 40% in size. Also: potency is read from the fitted curve at half-maximal effect. The procedure, abridged:
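HepG2 cells stably co-transfected with hCAR and a CYP2B6-2.2kb luciferase reporter were seeded 4 h before compound addition at 15 concentrations. Cells were stimulated with 50 nM CITCO (final) for 24 h at 37 C; luciferase luminescence was then read.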

Test [12] shares this target. Briefly: qHTS assay to identify small molecule agonists of the constitutive androstane receptor (CAR) signaling pathway (AID 1224839). Also: nearly all actives have a fitted effect of over 15% in size. Also: potency is read from the fitted curve at half-maximal effect.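 As to activation: HepG2 cells stably carrying human CAR and a CYP2B6 luciferase reporter; series mostly up to about 92 µM.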 The procedure, abridged: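 HepG2-CYP2B6-hCAR cells, 2500/well, 4 h pre-incubation; compounds 15 conc.; PK11195 0.75 uM final; 24 h, 37 C/5% CO2; ONE-Glo luciferase read.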
Test [13] is described as follows: qHTS assay to identify small molecule antagonists of the estrogen related receptor signaling pathway with the pleiotropic PPARgamma coactivator (PGC) from Tox21 10K library - cell viability counter screen (AID 1224840; active = well fitted cell-killing curve with a large enough effect in the repeat runs, not every such curve was filed as active; also: nearly all actives have a fitted effect of over 40% in size; also: potency is read from the fitted curve at half-maximal effect). The procedure, abridged: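 PGC/ERR cells were seeded at 2,000 cells/well and left 6 hours at 37 C/5% CO2 before pin-tool addition of compounds in DMSO. After 17.5 hours at 37 C, CellTiter-Fluor was added and fluorescence read 30 minutes later.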

For test [14], the target named is Thyrotropin receptor (Homo sapiens) (UniProt P16473). The experiment in a line: qHTS assay to identify small molecule agonists of the thyroid stimulating hormone receptor (TSHR) signaling pathway (AID 1224843; calls by dose curve; also: nearly all actives have a fitted effect of over 45% in size; also: potency is read from the fitted curve at half-maximal effect). The procedure, abridged: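 Steps: seed 800 TSHR-HEK293 cells per well; add test compound and hold 30 min at ambient temperature; dispense cAMP-d2 then anti-cAMP cryptate; incubate 1 h at ambient; measure fluorescence intensity.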
Chain of Thyrotropin receptor (Homo sapiens) (P16473 whole entry, looked up): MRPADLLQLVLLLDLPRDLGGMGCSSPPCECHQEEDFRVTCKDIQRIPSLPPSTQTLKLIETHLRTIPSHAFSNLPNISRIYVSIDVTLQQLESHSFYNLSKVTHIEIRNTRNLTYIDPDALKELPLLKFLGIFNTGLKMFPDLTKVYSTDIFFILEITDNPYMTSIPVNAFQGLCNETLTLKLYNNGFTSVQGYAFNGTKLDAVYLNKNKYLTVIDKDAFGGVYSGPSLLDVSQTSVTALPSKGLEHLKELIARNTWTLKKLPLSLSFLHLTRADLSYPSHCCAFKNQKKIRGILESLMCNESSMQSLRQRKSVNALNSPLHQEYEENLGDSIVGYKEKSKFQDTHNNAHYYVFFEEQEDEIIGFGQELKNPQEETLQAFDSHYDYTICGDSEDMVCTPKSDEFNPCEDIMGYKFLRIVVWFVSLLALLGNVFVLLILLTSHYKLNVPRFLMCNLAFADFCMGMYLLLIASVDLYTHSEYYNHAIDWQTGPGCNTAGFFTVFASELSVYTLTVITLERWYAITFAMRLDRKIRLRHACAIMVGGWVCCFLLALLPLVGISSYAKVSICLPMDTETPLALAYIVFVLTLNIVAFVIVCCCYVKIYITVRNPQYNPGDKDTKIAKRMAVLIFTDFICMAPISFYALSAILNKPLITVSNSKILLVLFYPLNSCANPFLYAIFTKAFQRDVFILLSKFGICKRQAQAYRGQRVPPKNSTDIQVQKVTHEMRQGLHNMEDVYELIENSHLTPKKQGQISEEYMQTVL

Test [15] is described as follows: qHTS assay to identify small molecule agonists of the hypoxia (HIF-1) signaling pathway - cell viability counter screen (AID 1224844; calls by dose curve; also: nearly all actives have a fitted effect of over 50% in size; also: potency is read from the fitted curve at half-maximal effect). The procedure, abridged: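 HRE-bla ME-180 cells in medium with 0.5% dialyzed FBS were preincubated 5 hrs at 37C, exposed to compounds for 17 hrs, then viability was read as CellTiter-Glo luminescence after 30 min at room temperature, in the reporter wells.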

Test [16] is described as follows: qHTS assay to identify small molecule antagonists of the estrogen related receptor (ERR) signaling pathway - cell viability counter screen (AID 1224818).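 Also: series mostly up to about 46 µM; viability measured after 17.5 h of compound exposure.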 The procedure, abridged:
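ERR reporter cells plated 6 h at 37 C/5% CO2, then compounds in DMSO pin-transferred and incubated 17.5 h at 37 C. Viability read as CellTiter-Fluor fluorescence after 30 min at 37 C.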

Test [17] is described as follows: qHTS assay to identify small molecule antagonists of the estrogen related receptor signaling pathway with the pleiotropic PPARgamma coactivator (PGC) from Tox21 10K library (AID 1224841; call rule not given here; also: potency is read from the fitted curve at half-maximal effect; as to activity, negative = inhibition: series mostly up to about 92 µM). The procedure, abridged:
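PGC/ERR reporter cells were seeded at 2,000 cells/well and held 6 hours at 37 C/5% CO2 before pin-tool addition of compounds in DMSO. After 18 hours at 37 C, One-Glo was added and luminescence read after 30 minutes at room temperature.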

Test [18] in a line: qHTS assay to identify small molecule agonists of the estrogen related receptor signaling pathway with the pleiotropic PPARgamma coactivator (PGC) from Tox21 10K library (AID 1224842). Also: nearly all actives have a fitted effect of over 15% in size. The procedure, abridged: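 PGC/ERR reporter cell line, 2,000 cells per well, incubated 6 h at 37 C before 23 nL compound in DMSO was added. After 18 h at 37 C, One-Glo luminescence read following 30 min at room temperature.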

Test [19] can be described thus: qHTS assay to identify small molecule agonists of H2AX (AID 1224845; active = well fitted activation curve with a large enough effect in the signal ratio in the repeat runs, not every such curve was filed as active; the % refers to the signal ratio; also: potency is read from the fitted curve at half-maximal effect). The procedure, abridged:
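Wild-type CHO-K1 cells, plated overnight, exposed 3hr at 37C to 15 concentrations (0.76% DMSO final). Lysed, then HTRF anti-pH2AX (S139) cryptate and anti-H2AX-d2 antibodies, 24 hr room temperature; 665/620 nm emission read.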

The nature of test [20]: qHTS assay to identify small molecule antagonists of the estrogen related receptor (ERR) signaling pathway from Tox21 library - cell viability counter screen (AID 1224834). Also: nearly all actives have a fitted effect of over 30% in size. Also: potency is read from the fitted curve at half-maximal effect. The procedure, abridged:
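ERR reporter cells were plated 6 h before compound addition, then exposed to test compounds in DMSO for 17.5 h at 37 C. Viability was read as CellTiter-Fluor fluorescence after a 30-minute incubation at 37 C.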

Inconclusive results are not listed. Values without a mark were called inactive. Calls of active or inactive are those of the source. Unless noted, calls follow the shape of the dose curve; as a rule, active = well fitted curve in the direction sought with a large enough effect in the repeat runs; inconclusive = weak or mixed curves; inactive = no such curve, though single readings can be large; an effect the other way counts as inactive or inconclusive.
% is scaled to controls: 0 for no effect and ±100 for the full control effect.

Chain of Luciferin 4-monooxygenase (Photinus pyralis) (P08659 whole entry, looked up): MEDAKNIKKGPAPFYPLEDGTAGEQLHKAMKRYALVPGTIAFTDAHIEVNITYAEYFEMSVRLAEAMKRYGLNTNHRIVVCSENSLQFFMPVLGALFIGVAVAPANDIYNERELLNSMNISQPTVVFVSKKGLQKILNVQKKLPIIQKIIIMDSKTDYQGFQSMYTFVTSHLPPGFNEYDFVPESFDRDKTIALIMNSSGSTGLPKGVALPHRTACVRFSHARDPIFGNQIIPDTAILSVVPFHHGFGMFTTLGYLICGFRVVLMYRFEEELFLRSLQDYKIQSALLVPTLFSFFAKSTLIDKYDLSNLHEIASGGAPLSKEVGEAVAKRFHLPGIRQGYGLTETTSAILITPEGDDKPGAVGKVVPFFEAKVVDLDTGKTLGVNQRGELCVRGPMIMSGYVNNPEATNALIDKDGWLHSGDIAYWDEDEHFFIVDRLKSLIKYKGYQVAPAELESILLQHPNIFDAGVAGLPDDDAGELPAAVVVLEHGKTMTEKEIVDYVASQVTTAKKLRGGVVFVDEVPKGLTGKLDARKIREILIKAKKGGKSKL
Chain of Nuclear receptor subfamily 1 group I member 3 (Homo sapiens) (Q14994 whole entry, looked up): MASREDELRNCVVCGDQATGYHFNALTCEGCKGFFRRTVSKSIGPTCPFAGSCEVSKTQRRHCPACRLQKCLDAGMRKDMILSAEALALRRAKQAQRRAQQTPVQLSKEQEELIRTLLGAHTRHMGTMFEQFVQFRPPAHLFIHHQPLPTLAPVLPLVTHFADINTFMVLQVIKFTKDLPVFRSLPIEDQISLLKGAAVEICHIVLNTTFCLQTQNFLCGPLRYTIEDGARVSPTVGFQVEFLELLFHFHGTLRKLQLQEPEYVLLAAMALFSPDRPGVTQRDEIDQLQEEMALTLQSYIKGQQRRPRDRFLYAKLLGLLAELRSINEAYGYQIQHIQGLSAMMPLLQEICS

As for `O=[N+]([O-])c1c2ccccc2cc2ccccc12`, the Potency result in test [1] and in [3] was “inactive” each time. The compound was classed as inactive in [2] and in test [4].

With `O=C1NCN(c2ccccc2)C12CCN(CC1COc3ccccc3O1)CC2` (centres undefined), the compound was classed as inactive in test [2] and in test [4].

In the case of `Nc1ccccc1C(=O)OC/C=C/c1ccccc1`, the Potency entry in [5], in [6], in test [9], in test [10], in test [11] and in test [13] was “inactive” each time. The Potency result in test [14] was “inactive”. The figures for the Potency in test [7], in [8] and in test [12] were 1.22 µM (active), 31.8 µM (active) and 48.7 µM (active), respectively.

For `CC(=O)OC1(c2ccccc2)CCN(CCc2ccccc2)CC1`, the Potency entry in test [5], in test [6], in [7], in [8], in test [12] and in [13] was “inactive” in each case. Moreover, the Potency result in test [14] and in [15] was “inactive” throughout.

Turning to `ClC1=C(Cl)[C@]2(Cl)[C@@H]3[C@@H]4C[C@@H]([C@H]5O[C@@H]45)[C@@H]3[C@@]1(Cl)C2(Cl)Cl`, the Potency in [5] was 61.1 µM (active); in test [6], 27.3 µM (active); in [13] it was 61.1 µM (active); in test [17] it was 61.1 µM (active); in [14], 1.93 µM (active); in test [19] it was 17.9 µM (active). The compound was called inactive in test [16], in test [2] and in [4]. The Potency entry in [8], in [9], in test [10] and in test [18] was “inactive” throughout.

Turning to `Brc1c(Br)c(Br)c(Oc2c(Br)c(Br)c(Br)c(Br)c2Br)c(Br)c1Br`, the activity change, negative = cytotoxicity was 2.15% [at 19 µM] in [5], 5.53% [at 19 µM] in [10] and 12% [at 15.8 µM] in test [15]. Further, the activity, negative = inhibition in test [6] was -8.07% [at 19 µM]; in test [11], -4.8% [at 19 µM]; in test [17], 39.4% [at 19 µM]. Moreover, the values for the viability change, negative = cytotoxic in [20], in test [9] and in [13] were 0.115% [at 19 µM], -2.08% [at 19 µM] and 10.1% [at 19 µM], respectively. Moreover, the activity change, negative = inhibition in test [8] is 1.46% [at 23.6 µM]. Moreover, the values for the activation in [12], in test [18] and in test [14] were -0.206% [at 19 µM], 1.27% [at 19 µM] and -5.88% [at 19 µM], respectively. Further, in test [19], the activation (H2AX phosphorylation) is -7.06% [at 31.6 µM].

As to `CN(C)C1CSSSC1`, the Potency result in [5], in test [6], in test [7], in test [20], in test [9] and in test [11] was “inactive” in each case. The Potency result in test [12], in test [13], in test [18], in test [15] and in [19] was “inactive” in each case.

Regarding `CC(=O)C(Cl)(Cl)Cl`, the Potency entry in [5], in [7], in [12], in test [18], in test [14] and in test [15] was “inactive” each time. For the same compound, the Potency result in [19] was “inactive”. Further, the Potency was 29.6 µM (active) in test [6]; 20.9 µM (active) in test [20]; 16.6 µM (active) in test [9]; 20.9 µM (active) in test [10]; 23.5 µM (active) in test [11]; 23.5 µM (active) in test [13]. In test [17], the Potency was 8.34 µM (active).

Turning to `COC12CC[C@@]3(C[C@@H]1C(C)(O)C(C)(C)C)[C@H]1Cc4ccc(O)c5c4[C@@]3(CCN1CC1CC1)[C@H]2O5` (some centres undefined), the Potency is 60.7 µM (active) in test [5]; 54.1 µM (active) in test [6]; 27.1 µM (active) in [20]; 43 µM (active) in [9]; 54.1 µM (active) in [10]; 48.2 µM (active) in test [11]. The Potency was 43 µM (active) in test [13], 34.4 µM (active) in [15] and 56.3 µM (active) in test [19]. The Potency entry in test [8], in test [12], in [18] and in test [14] was “inactive” in each case.

The values above are taken from PubChem BioAssay (Tox21).
